Measured values taken from PubChem BioAssay AID1159580 (chemical genetic matrix, 2015).
Out of some 5,500 compounds screened, about 2,000 (36%) were called active. About 18% were inconclusive and are not listed. The list shows a part of the results. A number with no mark means an inactive call. Rule as the data show it: active = normalized growth mostly below about 0.91 (no sharp cut-off); inconclusive = no clear call, values can overlap the other calls; inactive = mostly above about 0.92.

Assay: chemical genetic growth profiling, strain panel (AID 1159580);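 also: tested at 20 µM; growth read once vehicle control cultures reached saturation at 30 °C; 1 = growth at the plate median or of vehicle wells; lower values mean less growth of the strain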
Details: S. cerevisiae deletion strains, growth OD
[1] = locus YAR019C, strain CDC15, active compounds read low
[2] = locus YBL105C, strain PKC1, active compounds read low
[3] = locus YBR135W, strain CKS1, active compounds read low
[4] = locus YBR136W, strain MEC1, active compounds read low
[5] = locus YBR160W, strain CDC28, active compounds read low
[6] = locus YDL017W, strain CDC7, active compounds read low
[7] = locus YDL028C, strain MPS1, active compounds read low
[8] = locus YDL101C, strain DUN1, active compounds read low
[9] = locus YDL108W, strain KIN28, active compounds read low
[10] = locus YDL132W, strain cdc53, active compounds read low
[11] = locus YDL214C, strain PRR2, active compounds read low
[12] = locus YDR052C, strain DBF4, active compounds read low
[13] = locus YDR054C, strain cdc34, active compounds read low
[14] = locus YDR226W, strain ADK1, active compounds read low
[15] = locus YDR477W, strain SNF1, active compounds read low
[16] = locus YER123W, strain YCK3, active compounds read low
[17] = locus YER133W, strain GLC7, active compounds read low
[18] = locus YFL009W, strain cdc4, active compounds read low
[19] = locus YFL029C, strain CAK1, active compounds read low
[20] = locus YFR003C, strain YPI1, active compounds read low
[21] = locus YFR019W, strain FAB1, active compounds read low
[22] = locus YFR028C, strain CDC14, active compounds read low
[23] = locus YGR040W, strain KSS1, active compounds read low
[24] = locus YGR052W, strain FMP48, active compounds read low
[25] = locus YGR092W, strain DBF2, active compounds read low
[26] = locus YHR030C, strain SLT2, active compounds read low
[27] = locus YHR079C, strain IRE1, active compounds read low
[28] = locus YHR082C, strain KSP1, active compounds read low
[29] = locus YHR205W, strain SCH9, active compounds read low
[30] = locus YIL147C, strain SLN1, active compounds read low
[31] = locus YJL095W, strain BCK1, active compounds read low
[32] = locus YJL157C, strain FAR1, active compounds read low
[33] = locus YJR016C, strain ILV3, active compounds read low
[34] = locus YJR066W, strain TOR1 (second series), active compounds read low
[35] = locus YJR066W, strain TOR1, active compounds read low
[36] = locus YKL048C, strain ELM1, active compounds read low
[37] = locus YKL067W, strain YNK1, active compounds read low
[38] = locus YKL101W, strain HSL1, active compounds read low
[39] = locus YKL193C, strain SDS22, active compounds read low
[40] = locus YKL203C, strain TOR2, active compounds read low
[41] = locus YLR113W, strain HOG1, active compounds read low
[42] = locus YLR133W, strain CKI1, active compounds read low
[43] = locus YLR403W, strain SFP1, active compounds read low
[44] = locus YML070W, strain DAK1, active compounds read low
[45] = locus YMR001C, strain CDC5, active compounds read low
[46] = locus YMR205C, strain PFK2 (second series), active compounds read low
[47] = locus YMR277W, strain FCP1, active compounds read low
[48] = locus YNL006W, strain LST8, active compounds read low
[49] = locus YNL020C, strain ARK1, active compounds read low
[50] = locus YNL161W, strain CBK1, active compounds read low
[51] = locus YNL183C, strain NPR1, active compounds read low
[52] = locus YNL207W, strain RIO2, active compounds read low
[53] = locus YNL222W, strain SSU72, active compounds read low
[54] = locus YNL307C, strain MCK1 (second series), active compounds read low
[55] = locus YOL078W, strain AVO1, active compounds read low
[56] = locus YOL136C, strain PFK27, active compounds read low
[57] = locus YOR061W, strain CKA2, active compounds read low
[58] = locus YOR119C, strain RIO1, active compounds read low
[59] = locus YOR231W, strain MKK1, active compounds read low
[60] = locus YOR329C, strain SCD5, active compounds read low
[61] = locus YPL031C, strain PHO85, active compounds read low
[62] = locus YPL153C, strain RAD53, active compounds read low
[63] = locus YPL204W, strain HRR25, active compounds read low
[64] = locus YPL209C, strain IPL1, active compounds read low
[65] = locus YPL256C, strain CLN2, active compounds read low
[66] = locus YPR025C, strain CCL1, active compounds read low
[67] = locus YPR106W, strain ISR1, active compounds read low
[68] = locus YPR111W, strain DBF20, active compounds read low
[69] = strain NNK1, active compounds read low
[70] = strain TSCII, active compounds read low

COc1ccc(CC2CCC(=NOC(=O)c3c(Cl)cccc3Cl)CC2)cc1 (stereo unspecified)
normalized growth [1]: 1.03 | normalized growth [2]: 1.06 [resistant] (active) | normalized growth [3]: 1.04 | normalized growth [4]: 1.05 | normalized growth [5]: 1.05 | normalized growth [6]: 1.04 | normalized growth [7]: 1.04 | normalized growth [8]: 0.994 | normalized growth [9]: 1.04 | normalized growth [10]: 1.01 | normalized growth [11]: 0.948 | normalized growth [12]: 0.99 | normalized growth [13]: 1.02 | normalized growth [14]: 1.02 | normalized growth [15]: 0.956 | normalized growth [16]: 0.938 | normalized growth [17]: 0.949 | normalized growth [18]: 1.02 | normalized growth [19]: 1.03 | normalized growth [20]: 1.04 | normalized growth [21]: 0.971 | normalized growth [22]: 1 | normalized growth [23]: 0.957 | normalized growth [24]: 0.98 | normalized growth [25]: 1.01 | normalized growth [26]: 0.829 (active) | normalized growth [27]: 1 | normalized growth [28]: 1.03 | normalized growth [29]: 1 | normalized growth [30]: 1.04 | normalized growth [31]: 0.984 | normalized growth [32]: 0.962 | normalized growth [33]: 1.01 | normalized growth [34]: 0.928 | normalized growth [35]: 1.06 | normalized growth [36]: 0.976 | normalized growth [37]: 0.959 | normalized growth [38]: 0.966 | normalized growth [39]: 1.02 | normalized growth [40]: 1.01 | normalized growth [41]: 0.854 (active) | normalized growth [42]: 0.98 | normalized growth [43]: 1.01 | normalized growth [44]: 0.953 | normalized growth [45]: 1.03 | normalized growth [46]: 0.962 | normalized growth [47]: 1.02 | normalized growth [48]: 1.05 | normalized growth [49]: 0.977 | normalized growth [50]: 1.05 | normalized growth [51]: 1.05 | normalized growth [52]: 1.01 | normalized growth [53]: 1.06 | normalized growth [54]: 0.963 | normalized growth [55]: 1.03 | normalized growth [56]: 0.961 | normalized growth [57]: 0.971 | normalized growth [58]: 1.03 | normalized growth [59]: 1.02 | normalized growth [60]: 1.05 | normalized growth [61]: 0.952 | normalized growth [62]: 0.948 | normalized growth [63]: 0.929 | normalized growth [64]: 1.04 | normalized growth [65]: 0.941 | normalized growth [66]: 1.06 [resistant] (active) | normalized growth [67]: 1.04 | normalized growth [68]: 1.04 | normalized growth [69]: 1.03 | normalized growth [70]: 1.02

COc1ccc(CC2CCC(=NOC(=O)c3ccc(C(C)(C)C)cc3)CC2)cc1 (stereo unspecified)
normalized growth [1]: 0.991 | normalized growth [2]: 1.01 | normalized growth [3]: 0.988 | normalized growth [4]: 0.985 | normalized growth [5]: 0.993 | normalized growth [6]: 0.982 | normalized growth [7]: 0.984 | normalized growth [8]: 0.977 | normalized growth [9]: 0.984 | normalized growth [10]: 0.977 | normalized growth [11]: 0.947 | normalized growth [12]: 0.975 | normalized growth [13]: 0.98 | normalized growth [14]: 0.979 | normalized growth [15]: 0.946 | normalized growth [16]: 0.927 | normalized growth [17]: 0.936 | normalized growth [18]: 0.969 | normalized growth [19]: 0.988 | normalized growth [20]: 0.983 | normalized growth [21]: 0.972 | normalized growth [22]: 0.975 | normalized growth [23]: 0.936 | normalized growth [24]: 0.958 | normalized growth [25]: 0.999 | normalized growth [26]: 0.828 (active) | normalized growth [27]: 0.999 | normalized growth [28]: 1.01 | normalized growth [29]: 0.999 | normalized growth [30]: 0.978 | normalized growth [31]: 0.952 | normalized growth (locus YJL128C, strain PBS2, active compounds read low): 0.993 | normalized growth [32]: 0.955 | normalized growth [33]: 0.99 | normalized growth [34]: 0.909 | normalized growth [35]: 1.06 | normalized growth [36]: 0.953 | normalized growth [37]: 0.951 | normalized growth [38]: 0.941 | normalized growth [39]: 0.987 | normalized growth [40]: 1.01 | normalized growth [41]: 0.844 (active) | normalized growth [42]: 0.961 | normalized growth [43]: 1.01 | normalized growth [44]: 0.93 | normalized growth [45]: 0.986 | normalized growth [46]: 0.959 | normalized growth [47]: 0.976 | normalized growth [48]: 1 | normalized growth [49]: 0.964 | normalized growth [50]: 0.994 | normalized growth [51]: 1.06 | normalized growth [52]: 0.973 | normalized growth [53]: 0.993 | normalized growth [54]: 0.94 | normalized growth [55]: 0.988 | normalized growth [56]: 0.956 | normalized growth [57]: 0.963 | normalized growth [58]: 1.02 | normalized growth [59]: 0.975 | normalized growth [60]: 0.998 | normalized growth [61]: 0.937 | normalized growth [62]: 0.924 | normalized growth [63]: 0.916 | normalized growth [64]: 0.988 | normalized growth [65]: 0.881 | normalized growth [66]: 0.999 | normalized growth [67]: 0.986 | normalized growth [68]: 0.98 | normalized growth [69]: 0.977 | normalized growth [70]: 0.978
